According to PubChem BioAssay AID651956 (Broad Institute, 2012):
Measured potencies and affinities stand elsewhere. Inconclusive results are not listed. The source made the active and inactive calls.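 Rule for the calls: active = in every test run, a fitted half-maximal concentration for signal decrease at or below twice the highest tested concentration; inconclusive = runs disagree, flat 30 to 70% decrease, or poor fit; inactive = the rest.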

Test: miR-122 activators in hepatoma reporter cells, dose response, cell-based, Huh7 psiCHECK-miR122, Renilla luciferase, cherry-picked (AID 651956);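 note: Renilla luciferase from a miR-122 sensor reporter so lower signal means miR-122 activation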
Conditions: 48 h; series mostly up to 35 µM

outcome, inactive:
O=C(CC(F)(F)F)N1C[C@@H]2[C@H](c3ccccc31)[C@@H](CO)N2C(=O)C1CCCC1
COCCNC(=O)C[C@@H]1CC[C@@H]2[C@H](COc3ccc(NS(=O)(=O)c4ccc(Cl)cc4)cc3C(=O)N2C)O1
O=C(COC(=O)Cc1ccc(S(=O)(=O)N2CCOCC2)s1)Nc1ccc2c(c1)OCO2
COc1ccc(C(C#N)Nc2ccc(C)cc2)cc1 (centres undefined)
COC(=O)C[C@H]1CC[C@@H]2[C@@H](COc3ccc(NC(=O)c4ccc(F)c(F)c4)cc3C(=O)N2C)O1
COCC(=O)Nc1ccc2c(c1)C(=O)N(C)[C@H]1CC[C@@H](CC(=O)NC3CCCC3)O[C@H]1CO2
CNC(=O)C[C@H]1CC[C@@H]2[C@H](COc3ccc(NC(=O)C(C)C)cc3C(=O)N2C)O1
Cc1cc(CN(C)C(=O)c2cc(COc3ccc4ncccc4c3)on2)on1
CC(C)Oc1ccc(CNCCC2(C(C)C)CCOC(C)(C)C2)cc1 (centres undefined)
OC[C@H]1[C@@H](c2ccccc2)[C@H](CNCC2CCC2)N1CC1CC1
C/C=C/c1ccc([C@H]2[C@H](CO)N(C(C)=O)[C@H]2CN(C)C(=O)c2ccccn2)cc1
CN1C(=O)c2cc(NC(=O)Cc3ccccc3)ccc2OC[C@H]2O[C@H](CC(=O)O)CC[C@H]21
COc1ccc(NC(=O)N(C)C[C@H]2Oc3cc(C#CCC(C)C)ccc3S(=O)(=O)N([C@@H](C)CO)C[C@H]2C)cc1
CNC[C@H]1Oc2cc(C#CC3CCCC3)ccc2S(=O)(=O)N([C@H](C)CO)C[C@H]1C
COc1ccccc1C(=O)N1C[C@@H]2[C@H](c3ccccc31)[C@H](CO)N2CC1CCCC1
CC(=O)N(C[C@@H]1N[C@@H](CO)[C@H]1c1ccc(-c2ccccc2)cc1)C(C)C
COCC(=O)Nc1ccc2c(c1)C(=O)N(C)[C@@H]1CC[C@H](CC(=O)N3CCc4ccccc4C3)O[C@H]1CO2
COc1cccc(OCc2cc(/C=N/Nc3ccc(C(=O)O)cc3)ccc2OC)c1
CC1(C)CC(=O)c2cnc(NC(=O)c3ccco3)nc2C1
O=C(C1CC1)N(CCN(C(=O)C1CC1)c1ccccc1)c1ccccc1
COC(=O)c1nn(-c2ccccc2)c(Sc2ccc(Cl)cc2)c1/C=N/O
CO[C@@H]1CN(C)C(=O)c2ccc(NS(=O)(=O)c3cccc(F)c3)cc2OC[C@@H](C)NC[C@H]1C
Cc1ccc(-c2noc(CCC(=O)Nc3ccccc3C)n2)cc1
O=C(NC[C@@H]1[C@H](c2ccccc2)[C@@H](CO)N1Cc1cccnc1)c1ccccn1
COCC(=O)Nc1ccc2c(c1)C(=O)N(C)[C@@H]1CC[C@@H](CC(=O)OC)O[C@@H]1CO2
CCCNC(=O)C[C@H]1CC[C@H]2[C@H](COc3ccc(NC(=O)c4ccc(C(F)(F)F)cc4)cc3C(=O)N2C)O1
CCC(=O)Nc1ccc2c(c1)C(=O)N(C)[C@@H]1CC[C@H](CC(=O)Nc3cccc(OC)c3)O[C@@H]1CO2
CN1CCN(C(=O)C[C@H]2CC[C@@H]3[C@H](COc4ccc(NC(=O)c5cccs5)cc4C(=O)N3C)O2)CC1
FC(F)(F)c1cnc(N2CCCN(C(=S)Nc3ccccc3)CC2)c(Cl)c1
C[C@H](CO)N1C[C@H](C)[C@@H](CN(C)Cc2ccc(C(F)(F)F)cc2)Oc2ccc(NS(=O)(=O)c3ccc(Cl)cc3)cc2CC1=O
CCOc1cc(-c2nccc3cc(OC)c(OC)cc23)cc(OCC)c1OCC
COCC(=O)N(C)C[C@@H]1[C@@H](c2ccccc2)[C@H](CO)N1C(=O)Cc1ccncc1
COC(=O)C[C@H]1CC[C@@H]2[C@@H](COc3ccc(NC(=O)c4cscn4)cc3C(=O)N2C)O1
C[C@@H]1CN([C@H](C)CO)S(=O)(=O)c2ccc(C3=CCCC3)cc2O[C@@H]1CN(C)C(=O)c1ccc(F)cc1
Cn1c(NC(=O)c2ccco2)c(-c2ccccc2Cl)c(=O)c2ccccc21
C=CCNC(=S)NNC(=O)Cn1c(-c2ccccc2)cc(=O)n2ncnc12
CN1C(=O)c2cc(NC(=O)c3ccc4c(c3)OCO4)ccc2OC[C@H]2O[C@H](CC(=O)O)CC[C@@H]21
CC(=O)N1[C@@H](CO)[C@@H](c2ccccc2)[C@@H]1CNC(=O)CN1CCOCC1
CN1C(=O)c2cc(NC(=O)c3cccc(F)c3)ccc2OC[C@@H]2O[C@H](CC(=O)NC3CCC3)CC[C@@H]21
